Pol kappa inh – blocks human DNA polymerase kappa activity; purified Pol kappa, fluorescent DNA synthesis assay, 10 min; Potency, µM (highest dose often 107 µM), actives largely listed as inhibitors; 400,000 compounds, 0.53% hits
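Kinetic fluorescence readout at 0 and 10 min followed reaction start with substrate at 50 nM final. Beforehand, enzyme (10 nM Pol kappa) stood 15 min with compound at room temperature; buffer-only wells were negative controls.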
FEN1 inhibitor – blocks human flap endonuclease 1; Recombinant FEN1 flap cleavage, fluorescence, 15 min; 390,000 compounds, 0.35% hits; AID 588795; P39748; Potency, µM (series often up to 114 µM), actives largely listed as inhibitors; also: nearly all actives have a fitted effect of over 65% in size
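Read-out was taken twice, immediately and after 15 min, following addition of 50 nM substrate to 10 nM FEN1 that had sat with test compound for 15 min at room temperature. Curves came from a four-parameter Hill model.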
PGK inhibitor – T. brucei PGK inhibition. P07378. PGK/GAPDH coupled, Kinase-Glo luminescence, 60 min. Potency, µM (doses to about 57.5 µM), hits mostly inhibitors. 380,000 compounds, 0.043% hits; also: nearly all actives have a fitted effect of over 60% in size
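Recombinant glycosomal PGK reaction used 1,3-bisphosphoglycerate generated in-well by GAPDH (100nM final) in 100mM TEA pH 7.6, 5mM MgCl2, 0.01% Tween-20. After 60 minutes at room temperature, ATP was read by Kinase-Glo Plus luminescence end-point.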
Pol beta inh-1 – blocks human DNA polymerase beta activity. Pol beta primer extension/strand displacement, fluorescence kinetic. Potency, µM (series often up to 114 µM), actives largely listed as inhibitors. AID 485314. P06746. 340,000 compounds, 1.3% hits
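Values derive from four-parameter Hill fits of normalized kinetic data: reads at 0 and 10 min following addition of 50 nM substrate to 10 nM Pol beta preincubated 15 min with compound.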
POLI inh – DNA polymerase iota (human) inhibition; Potency, µM (series often up to 115 µM), usual class: inhibitors; Pol iota fluorescent replication assay, 10 min; Q9UNA4; 390,000 compounds, 1% hits
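Fluorescent replication assay read twice, at 0 min and 10 min after adding 50 nM (final) substrate. Enzyme (10 nM) and compounds were first incubated 15 min at room temperature; enzyme-free buffer wells were negative controls.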
Pol eta inh-1 – DNA polymerase eta (human) inhibition | Q9Y253 | recombinant Pol eta, fluorescent DNA replication assay | Potency, µM (series often up to 114 µM), hits mostly inhibitors | 390,000 compounds, 1.2% hits | AID 588591
Target sequence (Q9Y253 whole entry, looked up): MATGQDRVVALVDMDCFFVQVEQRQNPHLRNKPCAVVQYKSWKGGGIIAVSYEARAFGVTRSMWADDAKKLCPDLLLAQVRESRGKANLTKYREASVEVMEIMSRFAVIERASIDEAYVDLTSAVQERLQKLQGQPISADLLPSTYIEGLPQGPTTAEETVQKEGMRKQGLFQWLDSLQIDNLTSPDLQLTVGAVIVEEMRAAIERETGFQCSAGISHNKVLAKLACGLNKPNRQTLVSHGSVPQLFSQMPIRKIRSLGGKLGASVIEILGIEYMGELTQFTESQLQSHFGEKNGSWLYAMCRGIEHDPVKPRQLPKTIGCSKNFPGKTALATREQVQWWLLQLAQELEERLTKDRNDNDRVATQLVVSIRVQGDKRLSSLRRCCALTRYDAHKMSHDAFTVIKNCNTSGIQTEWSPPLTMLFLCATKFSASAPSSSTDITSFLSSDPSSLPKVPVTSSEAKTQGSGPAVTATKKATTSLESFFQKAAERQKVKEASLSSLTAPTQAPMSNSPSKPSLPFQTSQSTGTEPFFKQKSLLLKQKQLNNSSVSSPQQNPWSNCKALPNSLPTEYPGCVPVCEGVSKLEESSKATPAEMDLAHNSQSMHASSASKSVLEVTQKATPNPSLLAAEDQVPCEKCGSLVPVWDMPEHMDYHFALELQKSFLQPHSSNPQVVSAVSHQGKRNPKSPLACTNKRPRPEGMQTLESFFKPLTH
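Fluorescent replication assay: 50 nM final substrate added after a 15 min room-temperature compound preincubation with 10 nM enzyme. Signal taken at 0 min and again at 10 min.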
Pol beta inh-2 – Inhibitors of human DNA polymerase beta, hit validation; shares compounds with Pol beta inh-1; Pol beta primer extension/strand displacement, fluorescence kinetic; Potency, µM, hits mostly inhibitors; 250 compounds, 87% hits; calls by dose curve
Klenow counter – Klenow polymerase inhibition, pol beta selectivity check; shares compounds with Pol beta inh-1; Klenow exo- polymerase counter-screen, fluorescent DNA substrate; activity change, negative = inhibition, % at 57.1 µM; 250 tested, under 10 active
HIV RT inh – HIV-1 RT inhibition, pol beta selectivity check. shares compounds with Pol beta inh-1. HIV-1 RT polymerase activity, counter-screen. activity % (negative = inhibition, positive = activation), % at 57.1 µM. 250 tested, under 10 active. AID 540301
POLB inh gel – DNA polymerase beta inhibition, radiolabeled validation; shares compounds with Pol beta inh-1; radiolabeled primer extension gel assay, phosphorimager; inhibition, % at 10 µM; 110 compounds, 91% hits;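 active = inhibition at 10 µM of 30% or more; inconclusive = no clear call, values can overlap the other calls; inactive = inhibition at 10 µM under 30%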
POLI cherry-pick – Human Pol iota inhibitor confirmatory assay; 1,500 compounds, 77% hits; shares compounds with Pol kappa inh; Potency, µM, most hits filed as inhibitors; Pol iota primer extension, TAMRA/BHQ fluorescence
Pol eta inh-2 – Pol eta (human) inhibition, cherry-pick confirmation | shares compounds with Pol eta inh-1 | Pol eta primer extension, TAMRA/BHQ fluorescence, 10 min | Potency, µM, hits mostly inhibitors | 2,600 compounds, 64% hits | AID 720502
Hits are given with their value; 0 = inactive; ? = inconclusive; - = no result given; [ ] = remark or other dose. Compounds with a hit are over-represented: about 2.4% of the library has one in this group of screens. Unless noted, calls follow the shape of the dose curve; as a rule, active = well fitted curve in the direction sought with a large enough effect; inconclusive = small, poorly fitted or top-dose-only effect, or another doubt; inactive = no such curve, though single readings can be large; an effect the other way counts as inactive or inconclusive.

SMILES	Pol kappa inh	FEN1 inhibitor	PGK inhibitor	Pol beta inh-1	POLI inh	Pol eta inh-1	Pol beta inh-2	Klenow counter	HIV RT inh	others
Cc1ccc(C)c(S(=O)(=O)/N=C2\C=C(NS(=O)(=O)c3ccccc3)C(=O)c3ccccc32)c1	0	?	0	0	?	?	-	-	-	Pol eta inh-2=?
CCC1(C)Cc2nc(Cl)c(C#N)cc2CO1 (stereo unspecified)	0	0	0	0	0	0	-	-	-
COC(=O)N1CCC2(CCCN(c3ncccn3)C2)CC1	0	-	-	-	-	-	-	-	-
O=C(CSc1nc2scc(-c3ccco3)c2c(=O)n1-c1ccccc1)NCC1CCCO1 (stereo unspecified)	0	0	0	11µM	40µM	?	?	0	0	POLB inh gel=70
COc1cccc(Cn2c(=O)n(Cc3ccco3)c(=O)c3oc4ccccc4c32)c1	0	0	0	0	0	0	-	-	-
O=[N+]([O-])c1cc(CN2CCCC2)c2cccnc2c1O	?	40µM	0	1.8µM	?	3.2µM	2.8	0	0
Cc1nn(-c2ccccc2)c2nc(-c3ccco3)cc(C(=O)O)c12	28µM	?	0	14µM	?	7.9µM	25	0	?	POLB inh gel=65;Pol eta inh-2=30
Cn1nnc2c(N3CCN(c4cccc(Cl)c4)CC3)ncnc21	0	0	0	0	0	0	-	-	-
Cn1c(SCC(=O)Nc2ccc3nc(SCC(=O)N4CCCC4)sc3c2)nnc1-c1ccccc1	79µM	0	0	7.1µM	?	14µM	13	0	0	POLI cherry-pick=75
Nc1cc(S(=O)(=O)O)cc2ccc(S(=O)(=O)O)cc12	0	0	0	-	?	?	-	-	-
CCNc1ncc2nc(-c3cc(F)cc(F)c3)c(=O)n(CCC#N)c2n1	0	-	-	-	-	-	-	-	-
COc1ccc(CCn2c(O)cc3nn(-c4nc5ccccc5s4)c(=O)c-3c2C)cc1	22µM	?	0	1.8µM	?	50µM	?	0	0	POLB inh gel=97
COc1cc(C(=O)Nc2ccc(-c3nc4ccccc4o3)c(O)c2)cc(OC)c1OC	0	0	0	0	?	0	-	-	-
Cc1nc2sc(C(N)=O)c(N)c2c(-c2ccc(Br)cc2)c1C(=O)Nc1ccc(Cl)cc1	0	0	0	?	?	0	-	-	-
Cc1cc(=O)[nH]c(N2CCCNCC2)n1	0	0	0	0	0	0	-	-	-
CCOc1ccccc1NC(=O)c1nc(SCc2ccccc2F)ncc1Cl	0	0	-	-	0	-	-	-	-
CCC1(CC)NC(=O)N(CC(=O)Nc2sc3c(c2C(N)=O)CCC3)C1=O	?	0	0	16µM	13µM	25µM	28	0	0	POLB inh gel=95;Pol eta inh-2=?
COc1cccc(C(=O)Nc2ccc3c(c2)C(=O)c2ccccc2C3=O)c1	0	0	?	10µM	?	?	14	?	0	POLI cherry-pick=?
O=C(CC(NC(=O)c1ccccc1)c1ccccc1)OCc1nc(-c2cccc(Cl)c2)no1 (stereo unspecified)	0	0	-	-	0	-	-	-	-
N#CC1=C(N)N2C(=C(C#N)C1c1ccc(Br)cc1)Nc1ccccc12 (stereo unspecified)	0	0	0	13µM	?	56µM	16	0	0	POLI cherry-pick=?
O=C(CSc1nc2ccccc2n1CCc1ccccc1)N1CCOCC1	0	0	0	0	0	0	-	-	-
N#C/C(=C\c1ccc(OC(=O)c2ccc(Br)s2)cc1)c1nc2ccccc2[nH]1	0	0	0	2µM	0	5.6µM	8.9	0	0
CCOc1cc(/C=C(\C#N)C(=O)Nc2cccc(C(=O)O)c2)ccc1OCc1ccc(Br)cc1	0	?	0	10µM	7.1µM	?	3.5	0	0	POLI cherry-pick=7.5
CCOC(=O)c1ccccc1NC(=O)c1ccc2nccnc2c1	?	?	0	8.9µM	?	20µM	28	0	0	POLB inh gel=54;POLI cherry-pick=?;Pol eta inh-2=30
Cn1cccc1-c1cc2n(n1)CCC(=O)N2CCCC(=O)NCc1cccc(Cl)c1	0	0	0	0	0	0	-	-	-
SMILES	Pol kappa inh	FEN1 inhibitor	PGK inhibitor	Pol beta inh-1	POLI inh	Pol eta inh-1	Pol beta inh-2	Klenow counter	HIV RT inh	others
COc1ccc2cc(C(N)=O)/c(=N\NC(=O)c3ccccc3)oc2c1	0	?	0	0	0	0	-	-	-
O=C1c2ccccc2C(=O)c2cc(Cn3cc(-c4cccc(C(F)(F)F)c4)nn3)ccc21	0	0	-	-	0	-	-	-	-
NCC1OC(OC2C(N)CC(N)[C@@H](O)[C@@H]2OC2O[C@H](CO)[C@@H](O[C@@H]3OC(CN)C(O)C(O)C3N)C2O)C(N)C(O)C1O (stereo partly specified)	0	-	-	-	-	-	-	-	-
Nc1nc(SCc2ccc(Cl)cc2Cl)nc2nc3c(cc12)CCCC3	0	0	0	10µM	79µM	?	35	0	0	POLI cherry-pick=34
CCN1CCc2c(sc(-n3cccc3)c2C(C)NC(=O)Nc2cc(Cl)c(OC)cc2OC)C1 (stereo unspecified)	0	0	0	0	0	0	-	-	-
O=C(Cc1cccs1)N1CCN(c2ccc([N+](=O)[O-])cc2)CC1	?	0	0	20µM	?	79µM	?	0	0	POLB inh gel=65
Cc1cc(C(F)F)n2nc(C(=O)Nc3sc4c(c3C(N)=O)CCC4)nc2n1	?	?	0	16µM	20µM	20µM	32	0	0	POLB inh gel=0;POLI cherry-pick=?;Pol eta inh-2=?
Cc1c(O)cc2c(c1O)C(=O)CC(c1ccc(O)cc1)O2 (stereo unspecified)	14µM	?	0	1.3µM	?	8.9µM	5	0	0	Pol eta inh-2=?
Cc1nnc(NC(=O)COc2ccc3c(C)cc(=O)oc3c2)s1	0	0	0	20µM	?	10µM	22	0	0	POLB inh gel=96;POLI cherry-pick=60;Pol eta inh-2=76

Bioassay records: PubChem BioAssay, National Center for Advancing Translational Sciences (NCATS)
